# According to PubChem BioAssay (NCATS):
# The source made the active and inactive calls. The call rests on the fitted dose curve; in most records, active means well fitted curve in the direction sought with a large enough effect; inconclusive means small, poorly fitted or top-dose-only effect, or another doubt; inactive means no such curve, though single readings can be large or run the other way.
# Target: Hexokinase-4 (Homo sapiens) + Glucokinase regulatory protein (Homo sapiens) (UniProt P35557+Q14397)
# Sequence (P35557 whole entry, looked up): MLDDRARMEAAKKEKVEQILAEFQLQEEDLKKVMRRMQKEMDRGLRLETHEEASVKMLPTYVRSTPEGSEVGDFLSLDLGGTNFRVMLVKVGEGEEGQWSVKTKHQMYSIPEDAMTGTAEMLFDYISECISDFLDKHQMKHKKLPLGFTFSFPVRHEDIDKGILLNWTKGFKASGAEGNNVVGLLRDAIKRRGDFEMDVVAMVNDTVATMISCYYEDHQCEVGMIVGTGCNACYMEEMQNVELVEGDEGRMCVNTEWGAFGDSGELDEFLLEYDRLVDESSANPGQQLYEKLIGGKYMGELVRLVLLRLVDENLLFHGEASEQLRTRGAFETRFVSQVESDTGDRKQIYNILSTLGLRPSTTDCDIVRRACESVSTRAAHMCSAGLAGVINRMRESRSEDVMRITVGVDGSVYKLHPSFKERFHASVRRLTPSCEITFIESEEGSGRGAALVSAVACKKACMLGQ
# Sequence (Q14397 whole entry, looked up): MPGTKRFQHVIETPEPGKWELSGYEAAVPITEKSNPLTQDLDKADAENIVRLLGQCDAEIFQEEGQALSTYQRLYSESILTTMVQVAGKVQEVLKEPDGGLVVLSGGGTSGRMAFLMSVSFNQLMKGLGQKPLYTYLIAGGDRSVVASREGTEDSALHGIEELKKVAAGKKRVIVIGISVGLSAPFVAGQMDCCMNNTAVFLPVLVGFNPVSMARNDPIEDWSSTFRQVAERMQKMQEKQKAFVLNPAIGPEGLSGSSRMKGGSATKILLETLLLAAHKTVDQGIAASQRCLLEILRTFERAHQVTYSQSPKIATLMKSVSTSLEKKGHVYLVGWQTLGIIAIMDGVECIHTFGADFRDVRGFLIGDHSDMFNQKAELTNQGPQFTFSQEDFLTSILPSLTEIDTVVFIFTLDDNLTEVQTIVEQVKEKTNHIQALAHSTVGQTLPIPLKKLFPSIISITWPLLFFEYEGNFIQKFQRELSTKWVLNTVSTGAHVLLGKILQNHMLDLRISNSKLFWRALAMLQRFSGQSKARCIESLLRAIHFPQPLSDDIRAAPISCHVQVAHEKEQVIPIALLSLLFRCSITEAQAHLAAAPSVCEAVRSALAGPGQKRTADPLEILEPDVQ
# Test: qHTS assay for inhibitors of recombinant human GCK-GKRP interaction: HTRF assay (AID 743207)
# Conditions: recombinant GCK-GKRP HTRF binding, 60 min; series mostly up to 57.5 µM
# Source text: Glucokinase (GCK) is a glucose sensor in hepatocytes and pancreatic beta-cells. Hepatic GCK is regulated by glucokinase regulatory protein (GKRP), which is predominantly localized to the liver. GKRP binds to GCK inhibiting its activity in the fasting state while in the presence of glucose the GKRP is displaced. There is an additional layer of regulation by fructose 1-phosphate and fructose 6-phosphate, which inhibit and enhance the GCK-GKRP interaction, respectively. GCK plays a role in glucose homeostasis and there is an interest in the development of strategies to activate GCK to lower blood glucose levels in type 2 diabetes. To date the majority of effort has focused on direct activation of GCK and the assays developed herein look to activate GCK by inhibiting its binding to GKRP. A compound that inhibits the interaction of GCK with GKRP could be important for the treatment of diabetes and can also be used as a tool compound to further elucidate GCK-GKRP biology. To that end, we have developed an HTS biochemical assay using HTRF technology for to interrogate the GCK-GKRP interaction. This assay was screened against a small compound library to look for modulators of activity.
# 3 uL of 5 nM GST-GCK and 5 nM FLAG-GKRP proteins with 2 uM S6P (columns 1-2, 4-48; Millipore, Billerica, MA) are dispensed into Greiner, white solid-bottom 1536-well assay plates; columns 3 receive buffer without GCK as a control for maximum inhibition. Buffer contains 2 mM MgCl2, 25 mM KCl, 25 mM Hepes, 1 mM DTT, 0.1% Tween 20 and 0.025% BSA and the pH was adjusted to 7.1. Compounds (23 nL) are then transferred via Kalypsys pin tool equipped with 1536-pin array (10 nL slotted pins, V&P Scientific, San Diego, CA). The library compounds are in columns 5-48 and columns 1-4 serve as controls with DMSO in columns 1 and 3 and 26 mM 1:1.5 fold serial of gluckokinase activator (GKA-EMD) in column 2 and 26 mM of the glucokinase activator (GKA-EMD) in column 4. Following addition of compound, 1 uL of detection antibodies (anti-Flag XL 665 and anti-GST K in reconstitution buffer from Cisbio, Bedford, MA; 0.7 ng/well and 0.0945 ng/well, respectively) is added, and the mixture is allowed to equilibrate for 60 minutes at room temperature. Data are normalized to DMSO-treated control columns with (maximum signal) and without (minimum signal) enzyme. Plates were read on an Envision plate reader (PerkinElmer, Shelton, CT, USA) with excitation at 320 nm and dual-wavelength detection at the Fret donor wavelength (615 nm) and the FRET acceptor wavelength (665 nm).
row,SMILES,outcome
1,CN1C(=O)CCS(=O)(=O)C1c1ccc(Cl)cc1 (stereo not given),inactive
2,C=C(C)[C@H]1CN[C@H](C(=O)O)[C@H]1CC(=O)O,inactive
3,COc1ccc2c(c1OC)C(=O)O[C@H]2[C@@H]1c2cc3c(cc2CCN1C)OCO3,inactive
4,CC(C)(C)NCC(O)c1ccccc1Cl (stereo not given),inactive
5,O=C(O)CCCc1ccc(N(CCCl)CCCl)cc1,inactive
6,O=P1(N(CCCl)CCCl)NCCCO1 (stereo not given),inactive
7,CC(C)c1cccc(C(C)C)c1O,inactive
8,O=C(CCCN1CCC2(CC1)C(=O)NCN2c1ccccc1)c1ccc(F)cc1,inactive
9,Cc1ncsc1CCCl,inactive
10,CC(NC(C)(C)C)C(=O)c1cccc(Cl)c1 (stereo not given),inactive
11,CCC1(c2ccc(N)cc2)CCC(=O)NC1=O (stereo not given),inactive
12,CCCCC/C=C\C/C=C\C/C=C\C/C=C\CCCC(=O)NCC(=O)O,inactive
13,CC(C)N(CCC(C(N)=O)(c1ccccc1)c1ccccn1)C(C)C (stereo not given),inactive
14,NCCc1ccc(O)cc1,inactive
15,O=c1[nH]oc2c1CCNC2,inactive
